Screens from PubChem.
Hits are enriched below; roughly 12% of the tested compounds scored in any of these assays.
SARS PLP yeast: SARS-CoV PLP inhibition in yeast | actives 0.19% (n = 330,000) | Potency, µM (series often up to 32.9 µM), for inactives: at the top dose activity, positive = growth rescue, most hits filed as activators | S. cerevisiae expressing SARS-CoV PLpro, growth rescue | AID 485353; calls by dose curve; further: 0% is about no effect; nearly all actives have a fitted effect of over 55% in size
Pf growth 96h: P. falciparum growth inhibition at 96 hours | actives 6.9% (n = 320,000) | P. falciparum luciferase reporter growth, 96 h | Potency, µM (series often up to 28.7 µM), inactives show top-dose activity change, negative = inhibition, hits mostly inhibitors | AID 504834; further: on the % scale 0 is the no-effect control and ±100 the full control effect
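96 h incubation, 37 C, 5% CO2, of luciferase-reporter P. falciparum-infected RBCs (2% hematocrit, 0.05% parasitemia final) with test compounds; endpoint luminescence.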
Pf growth 48h: inhibits P. falciparum growth in the first generation, 48 h; P. falciparum luciferase growth in erythrocytes, 48 h; actives 5.9% (n = 310,000); AID 504832; Potency, µM (top dose mostly 28.7 µM), for inactives: top-dose activity change, negative = inhibition, hits mostly inhibitors; further: on the % scale 0 is the no-effect control and ±100 the full control effect
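Read-out is firefly luciferase luminescence from an integrated reporter in P. falciparum, so falling signal marks reduced parasite growth. Infected erythrocytes were at 2% hematocrit and 0.1% parasitemia (final) in Albumax-supplemented RPMI 1640.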
Sm TGR block: S. mansoni TGR enzyme inhibition. actives 3% (n = 360,000). purified TGR, DTNB reduction, TNB absorbance 405 nm. Q962Y6. Potency, µM (titrated, usually from 114 µM), inactives show at the top dose activity change, negative = inhibition, hits mostly inhibitors; further: on the % scale 0 is the no-effect control and ±100 the full control effect; nearly all actives have a fitted effect of over 60% in size
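TGR 20 nM + NADPH 100 uM (dispensed conc.), cpd preinc 15 min RT; start with NADPH (500 uM addition) then DTNB (15 mM addition). Kinetic TNB absorbance, 405 nm filter. Four-parameter Hill fit across titration.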
Active calls of the source: *; ? = inconclusive; nt = not tested or not shown; [ ] = dose if it differs, or a comment. Unless noted, the call rests on the fitted dose curve; in most records, active means well fitted curve in the direction sought with a large enough effect; inconclusive means small, poorly fitted or top-dose-only effect, or another doubt; inactive means no such curve, though single readings can be large; an effect the other way counts as inactive or inconclusive. Potency means the concentration at half of the fitted maximal effect.

SMILES	SARS PLP yeast	Pf growth 96h	Pf growth 48h	Sm TGR block
O=C(Cn1ncc2c3ccccc3n(Cc3ccccc3F)c2c1=O)NCc1ccccc1Cl	nt	nt	nt	-15%
COc1ccc(N(C)C(=S)Nc2ccc3nc(C)c(C)nc3c2)cc1	nt	2.3µM*	37%	56µM*
O=C(NCc1ccco1)c1ccc(-c2cccc(Cl)c2)o1	-1%	-2%	51%	32µM*
O=C(COC(=O)c1cc[n+]([O-])cc1)Nc1cccc(Cl)c1Cl	3%	17%	12µM*	-3%
Cc1cc(C)c2nc(C)cc(Nc3ccc(C(=O)N(C)C)cc3)c2c1	0%	4%	?	-2%
COc1cc2c(cc1OC)[C@@H](NC(=O)CCc1ccccc1)[C@H](O)C2	-4%	nt	nt	nt
COC(=O)c1c(NC(=O)c2ccccc2OC)sc(C(=O)N2CCOCC2)c1C	0%	-19%	?	3%
COc1ccc(N2CCN(C(c3cccc(OC)c3OC)c3nnnn3C3CCCC3)CC2)cc1 (configuration not stated)	-12%	-2%	?	-16%
COc1ccc(/C=C2/SC(=O)NC2=O)cc1	-6%	13µM*	73%	0%
C/C(=N\N1CCCCCC1)c1c(O)n(-c2ccccc2)c(=O)[nH]c1=O	-10%	?	?	2%
CC(C)Sc1nc(N)c2c3c(sc2n1)CN(C)CC3	-4%	nt	1µM*	-21%
C[C@@]1(CO)[C@H](O)CC[C@@]2(C)[C@H]1CC[C@H]1C[C@@H]3C[C@@]12CC[C@]3(O)CO	-1%	0.59µM*	0.52µM*	9%
COc1ccc(Oc2ccc(/C=C/C(=O)c3ccc(O)cc3)cc2[N+](=O)[O-])cc1	-13%	12µM*	12µM*	-7%
O=c1oc2ccccc2c2c1C1O[C@](c3ccsc3)(Cc3ccccc31)O2	1%[6.58 µM]	?	1.7µM*	11µM*
O=C1COc2ccc(N3C(=O)C=CC3=O)cc2N1	-3%	-8%	34%	0.4µM*
Cc1ccccc1NC(=O)C(=Cc1ccc(C(=O)O)cc1)C(=O)Nc1ccccc1C	0%	?	3.7µM*	-8%
Cc1cc(NC(=O)c2cc(-c3ccc(Cl)cc3)on2)n(-c2ccccc2)n1	nt	nt	nt	1%
O=C(O)CCC(=O)N1CCc2cc(S(=O)(=O)NCc3ccc(F)cc3)ccc21	nt	nt	nt	1%
COc1ccc(Nc2ccc(S(=O)(=O)N3CCCCC3)cc2[N+](=O)[O-])cc1	5%	-25%	-15%	0%
CCN(CC(=O)Nc1ccccc1C(F)(F)F)C(=O)CCSc1ccc(F)cc1	9%	7%	8%	-8%
O=C(CSc1nnc(Cc2ccccc2)c(=O)[nH]1)Nc1ccccc1	-2%	14%	5%	6%
CC(C)C[C@@]12C(=O)N(c3ccc(Br)cc3)C(=O)N1[C@H](c1ccc(Br)cc1)[C@@H]1C(=O)N(C(C)(C)C)C(=O)[C@@H]12	5%	?	-40%	5%
O=C1C(=O)N(C2CCN(C(=O)c3ccccc3Cl)CC2)CCN1Cc1ccc(F)cc1	nt	nt	nt	11%
C=CCN(CC=C)C(=S)NC(=O)c1ccc(-c2ccccc2)cc1	-17%	7.4µM*	nt	-5%
O=C(COc1ccc(S(=O)(=O)NC2CCCCC2)cc1)NC1CCCC1	1%	52%	-13%	37%
CCN(CC)c1ccc(C(=O)N/N=C/c2ccccc2OC(F)F)cc1	8.9µM*	?	10µM*	0%
C#CCSc1nc(-c2ccccc2)cc(-c2ccccc2)c1C#N	nt	nt	nt	-2%
COc1cccc2c1Oc1ncccc1N(C(=O)Nc1ccc(F)c(Cl)c1)C2	nt	nt	nt	3%
COc1ccc(Cl)cc1S(=O)(=O)N(C)CC(=O)N1CCCC1	13%	5.9µM*	5%	7%
